Screening data as filed in PubChem BioAssay.
DRD3 antagonist: D3 dopamine receptor (human) antagonism | P35462 | D3R cells, DiscoveRx beta-arrestin luminescence, antagonist mode; hits give low values | max response, negative = inhibition, % | 360,000 tested, 2.5% active; in the data active = max response below about -50%; inconclusive = no clear call, values can overlap the other calls; note: % is set by controls: 0 for no effect and ±100 for the full control effect
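Cells plated overnight at 1500 cells/well, then exposed to library compounds with dopamine controls for 90 minutes at 37 degrees C. DiscoveRx reagent added for 30–60 minutes at room temperature; luminescence read, quantitative HTS format.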
D1 PAM: enhances dopamine response at the human D1 receptor; P21728; HEK293 TREx D1 cells, calcium flux, dopamine EC20 potentiation; 360,000 tested, 0.036% active; potentiation, % at 10 µM; in the data active = potentiation above about 30%; note: 0% is about no effect
Target sequence (P21728 whole entry, looked up): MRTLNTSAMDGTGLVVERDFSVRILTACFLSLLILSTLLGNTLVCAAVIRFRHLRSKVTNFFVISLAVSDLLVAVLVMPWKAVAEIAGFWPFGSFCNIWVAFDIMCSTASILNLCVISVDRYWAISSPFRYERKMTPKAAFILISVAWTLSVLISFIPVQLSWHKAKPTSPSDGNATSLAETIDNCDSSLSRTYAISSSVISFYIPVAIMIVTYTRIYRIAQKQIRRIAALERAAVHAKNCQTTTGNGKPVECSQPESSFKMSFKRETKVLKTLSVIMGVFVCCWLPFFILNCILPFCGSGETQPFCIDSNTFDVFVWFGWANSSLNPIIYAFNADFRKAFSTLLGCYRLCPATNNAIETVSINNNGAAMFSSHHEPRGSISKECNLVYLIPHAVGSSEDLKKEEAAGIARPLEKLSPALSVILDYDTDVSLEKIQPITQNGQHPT
D3 ag: activates the human D3 dopamine receptor. P35462. D3R DiscoveRx beta-arrestin cells, luminescence, 90 min. max activation, %. 410,000 tested, 0.58% active. AID 652048; in the data active = max activation above about 30%; note: 0% is about no effect
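Agonist-mode cell screen: cells plated at 1500/well and incubated overnight at 37 °C, then exposed to library compounds for 90 min at 37 °C. Detection reagent was added for 30–60 min at room temperature, and luminescence was read.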
D1 ag: human D1 receptor agonism | 360,000 tested, 1% active | activation, % at 2 µM | HEK293 T-REx D1 cells, calcium flux, agonist mode | P21728 | AID 504660; in the data active = activation above about 30%; note: 0% is about no effect
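Inducible HEK293 T-REx D1 cells, force-coupled to calcium signalling, were plated at 4000 cells/well with tetracycline and held overnight at 30 C. After no-wash calcium dye loading, compound-evoked calcium rise over 180 s flagged agonists.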
D1 antag: blocks dopamine activation of the human D1 receptor | P21728 | activity change, negative = inhibition, % at 10 µM | HEK293 TREx D1 cells, calcium flux, dopamine EC80; hits give low values | AID 504652 | 360,000 tested, 3.2% active; in the data active = activity change below about -30%; note: % is set by controls: 0 for no effect and ±100 for the full control effect
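Using tetracycline-induced force-coupled D1 Hek293 cells and a calcium dye, signals were followed for 180 s after compound, then for 180 s after EC80 dopamine, to detect inhibitors.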
* hit, by the source's call; u = inconclusive; x = no result given; ! = a repeat was not active. Only some compounds are listed: those with a hit (about 6.1% of all), similar ones and a draw of the others.

SMILES	DRD3 antagonist	D1 PAM	D3 ag	D1 ag	D1 antag
Cc1nc2ccccc2n1CCOc1ccc([N+](=O)[O-])cc1	2.6	-9.6	-5.0	2.4	-39.6*
COc1ccc(-c2c(C(=O)c3ccccc3)[nH]c(N)c2C(=O)c2ccccc2)cc1OC	-66.7*	x	-10.1	x	x
Cc1cccc(OCC(=O)Nc2ccc3nc(C)sc3c2)c1	-1.5	-9.5	0.8	8.6	-32.6*
Cc1cccc(CNC(=O)c2ccc3nc(Cc4ccccc4)oc3c2)c1	x	-3.7	-2.3	31.0*	-31.4*
Cc1cc(C)cc(-n2ccnc2SCC(=O)Nc2ccc3c(c2)OCO3)c1	x	-5.1	-10.8	6.5	-21.0
Cc1ccc(Nc2cc(C)nc3c(C)cccc23)cc1	9.5	-12.2	-3.3	-0.1	-32.6*
CC(C)(C)OC(=O)NCCCCCNC(=O)c1nc[nH]c1C(=O)NCC(=O)OCc1ccccc1	109.8	x	27.0	x	x
C[C@H](NC(=O)c1nc[nH]c1C(=O)NCCCCCNC(=O)OC(C)(C)C)C(=O)OCc1ccccc1	171.1	-4.2	64.6*	5.8	-39.1*
COc1ccccc1C(=O)Nc1cc2c(cc1N1CCCCC1)n(C)c(=O)n2C	x	-1.6	-22.6	2.1	-9.3
O=C(Nc1ccc(-c2nc3ccccc3[nH]2)cc1)c1ccco1	10.3	-16.1	5.7	1.0	-45.8*
COc1ccc(CN2CCc3nc(N4CCN(c5ccc(F)cc5)CC4)ncc3C2)c(OC)c1OC	x	-0.3	-17.2	3.8	-3.5
O=C(/C=C/c1ccccc1)Nc1nc(-c2cccs2)ns1	x	0.4	12.3	2.8	2.5
COC(=O)C1=C(C(=O)OC)[C@@H]2N(C)c3ccccc3[C@@]23C[C@@H](CO)N(C(=O)C2CCC2)C3=N1	-52.6*	x	-19.6	x	x
CC1(C)CC(=O)C(C=Nc2ccc(C(=O)c3ccccc3)cc2N=CC2=C(O)CC(C)(C)CC2=O)=C(O)C1	-118.5*	-0.5	-24.2	86.2*	-14.1
COc1cc(CCC(C)NCc2ccccc2)ccc1O (stereo unspecified)	-17.0	-3.0	31.7*	5.2	-0.8
CC(C)c1ccc(S(=O)(=O)N2CCN(C(=O)c3ccncc3)CC2)cc1	1.6	x	0.8	9.8	-31.1*
O=C(CCN1CCN(C(c2ccccc2)c2ccccc2)CC1)N/N=C/c1ccc(O)cc1O	u	-2.6	-9.7	2.0	-15.1
CC1(C(=O)NCc2ccc(C(F)(F)F)cc2)CCN1Cc1cc2ccccc2o1 (stereo unspecified)	17.0	x	1.0	x	x
O=C(NCCc1cccc(Cl)c1)c1ccc(OC2CCN(Cc3ccccn3)CC2)cc1	-58.7*	-10.4	-18.5	8.8	-16.9
O=C(NCc1cccnc1)C(=O)NCC(c1cccnc1)N1CCN(c2ccc(F)cc2)CC1 (stereo unspecified)	x	-5.5	5.1	5.3	1.4
CCN1CCN(c2ccc(S(=O)(=O)N3CCOCC3)cc2NC(=O)c2ccccc2SC)CC1	1.3	-4.7	3.5	3.8	4.4
O=C(NCc1ccccc1F)C1CCCN(C(=O)N2CCOc3ccccc32)C1 (stereo unspecified)	x	-1.9	-5.1	-0.9	2.5
Cc1ccc(-n2ncc(C(=O)NCCCN3CCN(C)CC3)c2C2CCN(C(=O)OC(C)(C)C)CC2)cc1	x	-8.2	1.6	1.0	-2.9
CCOC(=O)C1CCN(C2=NC(=O)/C(=C/c3ccc(Cl)cc3)S2)CC1	-9.5	-3.7	2.3	1.0	-16.8
Nc1ncc(S(=O)(=O)NCc2ccc(Cl)cc2)cn1	x	-3.9	9.2	1.3	3.2
C=CCn1cc(/C=C/c2cc[n+](C)cc2)c2ccccc21	-10.3	-4.7	-2.0	38.3*	0.8
Cc1ccc(N2CC3=C(C2=O)C(c2ccc(Br)cc2)NC(=O)N3C)cc1 (stereo unspecified)	x	-4.2	6.5	0.0	0.7
CC(C)C(O)(C#CCN1CCCCCC1)c1ccccc1 (stereo unspecified)	-60.0*	-5.7	-10.3	-0.2	8.1
COc1ccc(OC)c(NC2=C(c3ccccc3)C(=O)c3ccccc32)c1	x	-0.8	-19.1	1.3	-7.6
CC(C)c1ccc(NC(=O)C(c2ccc3c(c2)OCO3)N2CCN(C(=O)c3ccco3)CC2)cc1 (stereo unspecified)	-21.7	3.0	0.7	6.6	-1.7
